RGS7-Gao reg – regulators of human RGS7-Galphao interaction; Multiplexed bead flow cytometry, RGS7-Galphao binding; actives lie on both sides; binding response (% of control), % at 10 µM; 0.35% of 220,000 active; AID 1439; in the data active means binding response below about 49% or above about 150%; inconclusive means no clear call, values can overlap the other calls; inactive means in between;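 further: fluorescent Galphao held in activated GDP-AlF4 state binding bead-coupled RGS7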
Target sequence (P09471 whole entry, looked up): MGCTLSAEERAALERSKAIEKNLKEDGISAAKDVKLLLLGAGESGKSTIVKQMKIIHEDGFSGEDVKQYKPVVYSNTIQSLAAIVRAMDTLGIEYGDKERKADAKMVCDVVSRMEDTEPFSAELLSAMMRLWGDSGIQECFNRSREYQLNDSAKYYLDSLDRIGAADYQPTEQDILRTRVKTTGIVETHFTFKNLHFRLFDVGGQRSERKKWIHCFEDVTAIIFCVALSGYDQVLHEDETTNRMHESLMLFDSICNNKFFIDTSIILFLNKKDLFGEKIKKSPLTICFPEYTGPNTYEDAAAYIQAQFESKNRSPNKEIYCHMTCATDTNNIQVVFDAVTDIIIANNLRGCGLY
RGS16-Gao HTS – RGS16-Galphao interaction regulator (human); O15492+P09471; AID 1441; bead-based flow cytometry RGS16-Galphao binding, fluorescence; actives lie on both sides; binding response (% of control), % at 10 µM; 0.38% of 220,000 active;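 further: Galphao activated by GDP with aluminum fluoride before binding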
Target sequence (O15492 whole entry, looked up): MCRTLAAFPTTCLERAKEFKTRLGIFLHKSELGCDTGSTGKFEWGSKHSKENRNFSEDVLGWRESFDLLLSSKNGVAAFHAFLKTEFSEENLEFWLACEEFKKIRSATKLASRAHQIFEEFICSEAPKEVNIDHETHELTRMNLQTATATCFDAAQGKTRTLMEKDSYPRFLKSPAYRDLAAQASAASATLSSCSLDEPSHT
Target sequence (P09471 whole entry, looked up): as the sequence (P09471 whole entry, looked up) above
RGS8-Gao reg – human RGS8-Galphao interaction regulation. 0.34% of 220,000 active. multiplexed bead flow cytometry, RGS8-Galphao binding; actives lie on both sides. P09471. response (percent of control binding), % at 10 µM. AID 1423; in the data active means response below about 60% or above about 140%; inactive means in between;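 further: Galphao activated as the GDP aluminium fluoride complex binding bead-coupled RGS8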
RGS4-Gao reg – human RGS4-Galphao interaction regulation; P09471; Multiplexed bead flow cytometry, RGS4-Galphao binding; actives lie on both sides; binding response (% of control), % at 10 µM; 0.33% of 220,000 active; AID 1415; in the data active means binding response below about 49% or above about 150%; inactive means in between;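 further: fluorescent Galphao activated with aluminum fluoride binding bead-coupled RGS4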
RGS-Gao – regulators of human RGS4-Galphao interaction. RGS4–Galpha-o binding response, % at 10 µM. shares compounds with RGS16-Gao HTS. multiplexed bead flow cytometry, RGS–Galpha-o binding. 99% of 1,600 active;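 further: fluorescently labeled Galpha-o bound to GDP with aluminium fluoride binding biotinylated RGS beads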
Avidin counter – biotin-avidin bead binding disruption counter-screen | AID 1783 | shares compounds with RGS16-Gao HTS | inhibition, % at 10 µM | streptavidin beads, fluorescein-biotin binding, flow cytometry | 1,700 tested, under 10 active;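 active means inhibition above 50%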;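 further: median green fluorescence of gated singlet beads compared with DMSO control wells; 0% = DMSO wells and 100% = complete loss of bead fluorescence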
RGS8-Gao single – RGS8-Galphao interaction regulation, single point confirmation. binding response (% of control), % at 10 µM. shares compounds with RGS16-Gao HTS. 3% of 1,700 active. bead-based flow cytometry RGS8-Galphao binding, fluorescence; actives lie on both sides; in the data active means binding response below about 72% or above about 130%; inactive means in between;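 further: Galphao activated as GDP AlF4 complex before binding bead RGS8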
RGS7-Gao single – RGS7-Galphao interaction regulation, single point confirmation; shares compounds with RGS16-Gao HTS; bead-based flow cytometry RGS7-Galphao binding; actives lie on both sides; response (percent of control binding), % at 10 µM; 7.8% of 1,700 active; AID 1837; in the data active means response below about 75% or above about 130%; inactive means in between;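 further: fluorescent Galphao activated with GDP and aluminum fluoride binding bead-coupled RGS7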
RGS16-Gao single – confirmation of regulators of human RGS16-Galphao interaction | 4% of 1,700 active | shares compounds with RGS16-Gao HTS | bead-based flow cytometry, RGS16-Galphao binding; actives lie on both sides | response (% of control binding), % at 10 µM; in the data active means response below about 74% or above about 130%; inactive means in between;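 further: Galphao activated as the GDP aluminium fluoride complex binding bead-coupled RGS16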
RGS4-Gao confirm – RGS4-Galphao interaction regulation, single point confirmation; shares compounds with RGS16-Gao HTS; RGS4-Galphao binding, multiplexed bead flow cytometry; actives lie on both sides; binding response (% of control), % at 10 µM; 4% of 1,700 active; AID 1840; in the data active means binding response below about 74% or above about 130%; inactive means in between
RGS19-Gao conf – RGS19-Galphao interaction regulation, single point confirmation. bead-based flow cytometry RGS19-Galphao binding; actives lie on both sides. response (percent of control binding), % at 10 µM. 5% of 1,700 active. shares compounds with RGS16-Gao HTS; in the data active means response below about 50% or above about 160%; inactive means in between;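 further: 100% = no compound control and 0% = blank background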
Numbers without * were called inactive; ? = inconclusive; . = no result shown; [ ] = another dose, or the depositor's remark. Shown are actives, neighbours in structure and some others; about 0.78% of the full set was active somewhere. Unless noted, how the calls were made is not given here.

SMILES	RGS7-Gao reg	RGS16-Gao HTS	RGS8-Gao reg	RGS4-Gao reg	RGS-Gao	Avidin counter	RGS8-Gao single	RGS7-Gao single	RGS16-Gao single	RGS4-Gao confirm	RGS19-Gao conf
CC(C)N=C(NS(=O)(=O)c1ccccc1)C(Cl)(Cl)Cl	97	102	101	99	.	.	.	.	.	.	.
CCc1nc(SCc2ccccn2)[nH]c(=O)c1C	104	104	102	104	.	.	.	.	.	.	.
O=C1/C(=C/c2cccnc2)SC(=S)N1c1ccc(F)cc1	108	178*[activator]	116	109	109*	-1	102	103	101	102	98
CCOC(=O)C1(Cc2ccccc2)CCN(Cc2cnc(N3CCOCC3)s2)CC1	104	100	104	103	.	.	.	.	.	.	.
Cc1ccc(S(=O)(=O)NC(C)(C)CSc2ccccn2)cc1	92	13*	64	87	87*	-2	101	103	102	102	112
O=C(Nc1nc(-c2ccccc2)cs1)c1cccc([N+](=O)[O-])c1	13*	1.7*	12*	21*	.	.	.	.	.	.	.
Cc1ccc(S(=O)(=O)NC(=O)Nc2ncc3c(n2)CC(c2ccco2)CC3=O)cc1 (stereo not drawn)	77	14*	63	79	79*	0	102	107	102	103	93
O=C(NCc1ccc2c(c1)OCO2)c1ccc2c(c1)OCO2	?	105	100	105	.	.	.	.	.	.	.
C=CCNC(=O)NC(=O)COC(=O)c1ccccc1Sc1ccc(C(F)(F)F)cc1[N+](=O)[O-]	103	184*[activator]	118	106	106*	0	105	112	108	108	108
O=C1c2cccc3c(O)ccc(c23)C(=O)N1Cc1ccccc1	164*[activator]	186*[activator]	116	181*[activator]	.	2	126*[activator]	264*[activator]	203*[activator]	204*[activator]	219*[activator]
COc1cc2c(cc1OC)C(C1C(=O)CC(C)(C)CC1=O)N(C(=O)CCl)CC2 (stereo not drawn)	92	17*	74	90	90*	0	99	99	101	100	103
CSCC[C@H](NC(=O)Nc1ccc(C)cc1)C(=O)O	103	114	104	104	.	.	.	.	.	.	.
CCCN1CN(Cc2ccco2)c2nc3ccccc3n2C1	97	99	98	96	.	.	.	.	.	.	.
c1ccc(-c2csc3ncnc(NCc4ccccn4)c23)cc1	?	147	128	153*[activator]	.	-1	102	102	100	103	91
COc1ccc(S(=O)(=O)N2CCN(C(=O)CCC3CCCC3)CC2)cc1	97	102	102	98	.	.	.	.	.	.	.
CCCn1c(SCC(=O)Nc2ccccc2Oc2ccccc2)n[nH]c1=O	84	-28*	83	78	78*	1	103	102	100	100	112
COc1ccccc1/C=C(/CC(=O)NCc1ccccc1)c1nc2ccccc2s1	101	100	101	98	.	.	.	.	.	.	.
CC[n+]1c(/C=C2\C=C(C)CC(C)(C)C2)sc2ccccc21	105	91	94	98	.	.	.	.	.	.	.
CCC12CN3CCN(CC(C3)/C1=N\NC(=O)c1ccc(Cl)cc1)C2	90	94	97	99	.	.	.	.	.	.	.
Cc1oc(-c2ccccc2)cc1C(=O)Nc1ccc(N(C)C)cc1	99	92	98	98	.	.	.	.	.	.	.
CC1CCC2(CC1)NC(=S)N(c1ccccc1)N2 (stereo not drawn)	171*[activator]	105	102	140	140*	0	94	94	92	95	98
O=C(/C=C/c1cccnc1)c1ccc(NC(=O)c2cccc(Br)c2)cc1	100	101	99	101	.	.	.	.	.	.	.
CCn1cc(CN2CCN(Cc3ccc(C)o3)C(CCO)C2)c2ccccc21 (stereo not drawn)	111	107	104	102	.	.	.	.	.	.	.
O=C(NCCCN1CCCC1)C1CCN(C(=O)c2cc3sccc3n2Cc2ccc(F)cc2)CC1	181*[activator]	262	121	134	134*	.	.	.	.	.	.
Cc1c(Br)c(=O)oc2c(Br)c(O)c(O)cc12	53	16*	42*	52	52*	-1	93	93	92	91	87
SMILES	RGS7-Gao reg	RGS16-Gao HTS	RGS8-Gao reg	RGS4-Gao reg	RGS-Gao	Avidin counter	RGS8-Gao single	RGS7-Gao single	RGS16-Gao single	RGS4-Gao confirm	RGS19-Gao conf
c1ccc(SSc2ccccc2)cc1	105	-4.9*	64	100	100*	.	.	.	.	.	.
O=C(Oc1ccc(Br)cc1)c1cncc(Br)c1	159*[activator]	170	110	171*[activator]	.	0	103	112	105	106	102
COc1ccc(C(=O)NCCc2nnc(SCC(=O)Nc3ccccc3F)n2C)cc1	166*[activator]	107	100	111	111*	1	100	95	98	98	104
CC(C)=NNC1=NC(C)(C)Cc2ccccc21	?	102	103	93	.	.	.	.	.	.	.
CCOc1cc(N2CCOCC2)c(OCC)cc1NC(=O)C(C)C	?	98	100	97	.	.	.	.	.	.	.
CCN=C1S/C(=C\c2cn(C(C)=O)nc2-c2ccccc2)C(=O)N1CC	99	109	103	102	.	.	.	.	.	.	.
O=C1Nc2ccc(S(=O)(=O)N3CCCCCC3)c3cccc1c23	88	53	82	82	.	.	.	.	.	.	.
CCOC(=O)C(=O)Nc1ccccc1C(N)=O	.	.	.	.	.	0	105	108	103	108	56
COc1cc(/C=N/NC(=O)c2ccc(-n3cccc3)cc2)ccc1O	16*	-86	14*	16*	.	-1	97	100	96	97	86
O=C(COC(=O)c1ccc(Br)o1)Nc1ncc(Cl)cc1Cl	104	106	101	101	.	.	.	.	.	.	.
CCCN(CCC)c1nc(C#N)nc(N(CCC)CCC)n1	54	29	48*	96	96*	1	98	101	102	96	93

Screening data from PubChem BioAssay.
